Reference: the supplement of paper PMC6555819

Experiments:
Assay in all cases: PBM binding z-score (relative to random genomic background probes); higher = stronger binding; sequences stand for … in GC…GCGATTGACAGCGTAGAATGAAGG
[1] = system: RARb homodimer (NR concentration 270 nM)
In short: (§1)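 Custom Agilent 4×180K protein-binding microarrays carried double-stranded probes. Their 34-nt variable regions held direct-repeat seeds, single-nucleotide variants, half-site ablations and random human genomic background sequences. Arrays were incubated 1 h with ligand-free nuclear receptor dimers in PBS pH 7.4, 2% milk, 0.02% Triton X-100, 1 mM DTT, 0.2 mg/mL BSA and 0.4 mg/ml salmon testes DNA. Antibodies against each partner (one per run) detected binding, and scanned fluorescence was regression-normalized. Binding z-scores use random background probes as reference.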

[2] = system: RARg:RXRa (NR concentration 270 nM, RXRa partner concentration 90 nM)
In short: as §1

[3] = system: RARg homodimer (NR concentration 270 nM)
In short: as §1

[4] = system: RXRa DBDmut IVT, anti-RXR (DBD mutation: RXRa K156A/R161A, NR concentration 90 nM)
In short: as §1

[5] = system: RXRa homodimer (NR concentration 180 nM)
In short: as §1

[6] = system: THRa:RXRa (NR concentration 90 nM, RXRa partner concentration 90 nM)
In short: as §1

[7] = system: THRa homodimer (NR concentration 90 nM)
In short: as §1

[8] = system: VDR:RXRa (NR concentration 270 nM, RXRa partner concentration 90 nM)
In short: as §1

[9] = system: VDR homodimer (NR concentration 270 nM)
In short: as §1

Sequence	PBM binding z-score [1]	PBM binding z-score [2]	PBM binding z-score [3]	PBM binding z-score [4]	PBM binding z-score [5]	PBM binding z-score [6]	PBM binding z-score [7]	PBM binding z-score [8]	PBM binding z-score [9]
ATCTCTAGGTAAAAGCTCAGTGAATCCCGAGGAT	-0.335	-0.0468	0.135	-0.625	-0.149	0.0962	-0.296	-0.227	-0.497
AGAATGAGGTTAAGATAAGGGAAACAGAATACAT	1.07	2.11	1.69	0.785	2.6	2.71	1.05	1.62	0.183
AGAACGAGGGCAATGAGTTGTTAGCACGGGTGGC	0.552	0.787	1.3	1.76	0.588	0.64	-0.39	4.09	2.19
TCATATAGGTAAAAGGTGAAAGTAGGTGTGGTAA	2.04	2.13	1.16	2.18	3.34	2.19	0.852	1.93	0.549
CAAACTAGGTTACCGGAAGGTCAAAGTCCGCATG	4.55	6.15	4.19	0.838	4.64	3.68	1.66	4.16	2.56
ATATGTAGGTTAAGGGTCATTCCGGTTGGTTCGC	3.85	4.63	3.26	2.44	5.95	3.49	1.62	5.11	4.26
CCTCGCAGGACAACAGGAGGTCAGAGCTGCCAGA	3.19	2.79	2.57	0.186	1.86	2.51	0.912	1.42	1.05
TCGAGTAGGTAAGGGGCATTCAGAATGGCGTCGA	0.551	-0.117	-0.0823	-0.0222	0.0821	-0.336	-0.325	0.0857	0.178
GATACAGTGTCAAGGCCAGAGTACGCGTATTGAT	1.04	0.527	1.03	0.061	0.517	0.471	-0.196	0.126	0.431
CCGAGCAGGTTATGGGGCATTCAGGCAACGGTGA	1.03	0.387	0.573	-0.126	0.679	0.573	0.0585	-0.144	-0.392
CCTTACGGGTCACTGACAGGTTATTGCATTTGGA	3.24	5.55	4.57	1.94	5.07	2.92	0.504	3.93	1.45
ACAGAAAGGTGAGTGAAGGTAACTCAGCTGGACG	1.15	1.58	1.59	-0.371	1.28	2.58	-0.361	0.368	-0.509
GGAACGAGGGCAAGTTGATAGCTGAGTTTGATGG	1.5	1.45	2.07	2.58	0.669	1.09	0.0146	0.643	1.84
ACTCTGAGGACAAAGGTCAGAGCTACGCCAGTGA	4.42	6.21	5.31	2.07	5.18	4.44	2.66	3.49	1.19
CCTAGTTCGTCAGGAGGTCACACACCGGATATGA	4.54	6.37	4.42	3.1	4.83	3.92	2.68	5.03	4.2
TCGATTAGGTTAGTCGGGGCATTCAGCCAACATA	0.609	0.149	0.141	1.32	0.147	1.4	0.446	2.14	0.465
CCGACTGGGGCAAGGTAACCATAACGCACAGCCA	0.426	0.417	0.527	-0.495	0.481	0.522	0.219	-0.466	-0.0983
ACTAGCAGGCCAAGGGGCACTCAAGATTAGTCCG	0.873	0.423	0.766	-0.00995	0.366	0.0441	-0.582	-0.375	0.169
TCTCAAAGTTCAAAGGTAACGTAAGTATCCACAC	4.13	6.13	6.25	4.59	7.17	3.46	0.566	4.93	4.09
ATCTCTACGTAAAGTTCAGTGAAAGATCGATAGA	2.6	2.27	2.86	1.51	1.2	0.674	-0.289	1.67	2.27
TCATATAGGTAAATGCTAGGTTAAAGTCCGATCT	0.967	0.772	0.598	1.74	0.914	1.35	0.664	1.33	0.441
CGTCCAAGGTCTATGCTAGGTCAGTGAAAGCATT	2.43	1.52	1.37	0.335	0.248	2.21	0.687	0.278	0.404
ACATGTAGGTTATCGGGTCATTCAGTTTGCGCAT	3.23	3.35	2.41	1.87	3.6	3.32	3.05	5.39	4.06
TCTATTAGTTGAGTAGGGCAACCGAAACAGCGGA	0.153	0.16	0.294	0.368	0.116	-0.257	-0.445	-0.07	-0.411
CGTCCAAGGTCATAGGAGGTCAGTGAAGACAGAT	5.19	6.63	7.12	3.93	6.4	5.42	3.01	6.46	4.13
TCTAGCAGGCCGGAGGGTCACTCAAGAGGTACGG	2.33	2.01	1.52	0.00965	2.13	1.44	-0.391	1.03	0.104

Sequence	PBM binding z-score [1]	PBM binding z-score [2]	PBM binding z-score [3]	PBM binding z-score [4]	PBM binding z-score [5]	PBM binding z-score [6]	PBM binding z-score [7]	PBM binding z-score [8]	PBM binding z-score [9]
CGTCCAAGGTCAATGCTAGGTCAGTGACAGCATT	4.95	7.61	6.78	3.65	5.25	4.63	2.99	4.87	2.97
CCTACTGGGCCAAAAAGGGCATTGATGCCGATAA	1.32	0.413	0.776	-0.51	0.0736	0.26	-0.987	1.01	0.107
CGAACTAGGTCAGAAGAGGACAGTGAAGGATGAT	2.53	2.68	3.66	0.392	1.03	4.34	0.406	1.69	0.275
TCTTGTAGATCAACAGGAGGTTATGAAAGATCGA	0.222	0.765	0.211	0.368	0.889	0.76	-0.681	0.761	-0.167
TCGATTAGGTTACCAATGGGGCATTCAGCTTTCT	1.09	1.39	0.551	1.2	0.573	0.894	0.0109	0.441	-0.327
CAGCCTAGGTCAGGTCCAGTATAGGAGGAACGTT	1.98	2.25	3.33	-0.0428	1.14	1.68	0.525	0.304	0.207
TGAATGAGGTTATAAGATCAAGGAACGTTGCAAA	0.308	1.58	0.824	0.325	2.15	1.84	0.279	1.1	0.367
TTAGCAAGGTGAGCTGAGGTCGTTGATCCAACTC	1.52	1.03	0.726	-0.339	1.13	4.75	1.97	4.01	2.37
CTCGAAAGGTCGTGCTCAGGTGAGTGTACCAAAC	3.22	5.21	4.01	2.21	4.95	4.11	1.21	3.44	1.26
CCTACTGGGCCATTCAGAGGTCATTGCTCATATG	3.78	4.44	3.16	0.998	3.47	3.03	1.28	3.84	3.65
CCTCGGAGGACAATAGGAGGTCAGAGCTGCCAGA	3.18	2.71	2.63	-0.00493	1.64	2.43	0.711	1.51	0.843
CCTAGCAGCCCAGGGTCACTCAAGCATTTCGCTT	2.69	2.9	2.45	0.289	3.38	2.77	1.13	2.44	1.33
ACAGACAGGTGATGAAGGTAACTCAGGCTATCAT	0.446	0.303	0.521	-0.295	0.205	0.774	0.267	0.0426	-0.205
ATCTCTAGGTAAAGATAATTCAGTGAATGCAAAT	-0.268	0.658	0.648	0.0492	0.365	0.654	0.0536	0.0441	-0.00622
TCTGCTAGGTCACCGATGGTCAGCTAATCTGCTA	3.6	4.74	5.73	0.891	3.28	3.48	1.23	2.17	-0.0284
CGTCCAAAGTCAGCAGGTCAGTGAAAGCGACGTG	2.43	1.31	1.5	0.597	0.851	1.05	0.291	0.372	0.0938
CGTCAAAGTTCAACTAAGGTAACGTCAAGCACGC	4.4	5.96	6.81	4.8	4.81	5.05	1.86	4.83	3.9
TGAATGAGGTTATAAGATCAGGAAACGTTGCAAA	0.0307	1.61	0.861	0.926	2.21	1.77	-0.0709	1.01	0.225
CAAACTAGGTCACAGAGGTCAAAGACCGTGCGTA	5.43	7.3	7.86	3.1	7.71	4.68	2.81	7.76	6.4
GCTAGCAGGCCATTTGGGTCATTCAATGACGGGC	1.64	0.979	1.01	0.394	0.908	1.82	0.24	1.56	1.21
TCTAGTTGGTCACGGAGATCACACACGACGGGTA	1.07	1.07	1.4	0.762	1.19	0.155	0.328	0.966	0.211
CAAACTAGGTCACAGAGGTGAAAGTCCGTGCGTA	3.98	5.15	5.24	1.76	4.44	3.9	2.28	5.99	2.6
TCATATAGGTAAACAGGTGAACGTCCGTAAGTTA	0.948	0.887	0.712	1.31	1.28	1.12	0.353	1.19	0.243
CCTTACGGGTCACGAGGTTAAAGCACGACGAGCG	3.99	6.28	5.56	2.06	6.97	3.82	0.843	5.59	2.06
CGAACTAGGTCAAGGACAGCGAATCTCCGCACGC	3.31	3.9	4.6	1.5	2.63	3.17	2.2	1.31	0.441
CCTACTGGGCCCTCAGGTCATTGATATCAACGTT	2	1.1	0.939	-0.149	0.755	3	2.78	1.43	1.17
